# Measurements published in ChEMBL document CHEMBL3988442, “University of Dundee, Small-Polar-MMV Screening Library” (2021).
# Hit rate of the full screen: of about 48,000 compounds, about 13,000 (27%) showed an effect of 50% or more. The list shows a part of the results.
# Tested on: Wolbachia pipientis
# Test: Anti-Wolbachia Cell-Based Screen
# Format: functional
# Set-up: scale not given: in the data most compounds retested in dose-response had high values
# Conditions: 5 µM
row,Structure (SMILES),Percent Effect
1,CCCC(C)C(=O)Nc1ccc(OC)nc1N1CCN(C(C)=O)CC1 (configuration not stated),-14.17%
2,CCCN1CCC(N(Cc2ncc(C)o2)C(C)=O)C1 (configuration not stated),4.824%
3,CCCc1cc(CN(C)C2CC(C)(C)NC(C)(C)C2)n[nH]1,-6.342%
4,CC(=O)N1CCCC1c1nc(C)cc(-c2ccc(F)cc2)n1 (configuration not stated),79.53%
5,CC(=O)N[C@@H]1CN(C(=O)c2csc(C(C)C)n2)C[C@H]1C(C)C,-24.56%
6,COCCCN1C(=O)CC[C@H]2CN(Cc3ccc4occc4c3)CC[C@H]21,-8.694%
7,NC(=O)CC1CCN(C(=O)CCOc2ccc(Cl)cc2)CC1,-10.96%
8,CC(C)N1CCC(Cc2cc(-c3cccc(C(=O)O)c3)ncn2)CC1,121.9%
9,Clc1cc(NCc2ccncc2)nc2[nH]ccc12,93.22%
10,Fc1cnc(N2CCCn3c(nnc3Cn3ccnc3)C2)nc1.O=C(O)C(F)(F)F,-11.56%
11,COCCN1CCCC(c2nc3c([nH]2)CC(C)(C)CNC3=O)C1 (configuration not stated),-7.15%
12,Cc1nn(C)c(N(C)C)c1CNC(C)COc1ccc(F)cc1F (configuration not stated),105.9%
13,Cc1cc(CC(=O)NC2CCCN(c3ccccc3Cl)C2=O)n[nH]1 (configuration not stated),103.5%
14,CC(=O)c1cn(CC(=O)N2CCCC(O)(CO)C2)c2ccccc12 (configuration not stated),-9.342%
15,CCN1C[C@@H](C(=O)O)[C@H](c2cccc(OC)c2)C1,8.176%
16,c1ccc(Cc2noc(CN3CCCCC3Cn3cccn3)n2)cc1 (configuration not stated),121.7%
17,Cc1nc(CCNC(=O)NCc2cccc(N(C)C)n2)cs1,98.24%
18,CCn1nc(C)cc1C(=O)NCc1cccnc1N(C)C,-6.394%
19,CCC(C)(CO)NC(=O)Nc1cc2c(cc1SC)OCCO2 (configuration not stated),-5.152%
20,COC(=O)c1cccc2nc([C@H]3CCN(Cc4ccccc4)C3)oc12,-1.952%
21,Cc1cc(CNCC2(O)CCOCC2)ccc1Br,-3.743%
22,COc1cc(OC)c(CNC(=O)NCC(=O)N2CCCC2)c(OC)c1,0.1885%
23,CC(C)N1CCc2c(c(COc3cccnc3)nn2CC2CC2)C1.O=C(O)C(F)(F)F.O=C(O)C(F)(F)F.O=C(O)C(F)(F)F,-5.827%
24,Brc1cnc(NCCCOCC2CCOCC2)nc1,13.33%
25,Cc1cc(C)nc(Nc2cncc(C3CCCN(S(C)(=O)=O)C3)n2)n1 (configuration not stated),101.3%
26,N#Cc1cccc(S(=O)(=O)NC2CCN(CC(F)(F)F)C2)c1 (configuration not stated),11.74%
27,Cc1cccnc1NC(=O)C1CCCN1Cc1ccccc1 (configuration not stated),28.43%
